According to PubChem BioAssay (NCATS):
Values joined by “and” are separate entries in the source; they are usually repeats but may differ in a detail not shown here. Equal values may be shown once. Results filed as inconclusive are left out. Active and inactive are the calls of the source. Unless noted, calls follow the shape of the full dose curve.

Assays:
[1] = molecular target: Estrogen receptor (Homo sapiens) (UniProt P03372); assay: qHTS assay for small molecule antagonists of estrogen receptor alpha signaling (AID 588513; active = well fitted curve in the direction sought with a large enough effect in the signal ratio, with a control signal flat, not every such curve was filed as active; the % refers to the signal ratio; also: potency is read from the fitted curve at half-maximal effect)
Estrogen receptor (Homo sapiens), sequence (P03372 whole entry, looked up): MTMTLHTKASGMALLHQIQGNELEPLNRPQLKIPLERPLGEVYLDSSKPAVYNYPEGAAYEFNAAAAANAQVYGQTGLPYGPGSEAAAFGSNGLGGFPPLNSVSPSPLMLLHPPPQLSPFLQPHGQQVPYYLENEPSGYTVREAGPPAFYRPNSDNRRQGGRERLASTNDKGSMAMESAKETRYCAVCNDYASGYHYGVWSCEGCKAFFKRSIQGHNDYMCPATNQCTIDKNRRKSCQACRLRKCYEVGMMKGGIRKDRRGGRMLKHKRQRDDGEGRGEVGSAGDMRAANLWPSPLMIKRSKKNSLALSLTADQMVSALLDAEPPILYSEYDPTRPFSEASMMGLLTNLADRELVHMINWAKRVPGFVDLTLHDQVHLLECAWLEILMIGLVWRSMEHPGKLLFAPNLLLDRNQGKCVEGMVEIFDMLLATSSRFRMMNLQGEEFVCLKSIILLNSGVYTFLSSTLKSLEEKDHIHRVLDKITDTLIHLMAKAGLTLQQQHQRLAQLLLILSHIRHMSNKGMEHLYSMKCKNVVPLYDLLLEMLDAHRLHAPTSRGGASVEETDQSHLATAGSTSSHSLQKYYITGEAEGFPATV
Procedure, shortened: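 Antagonist-mode qHTS in ER-alpha-UAS-bla HEK 293 cells: compound titration, 0.5nM estradiol for 18 h, CCF4 fluorescence, Hill-derived IC50.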

[2] = molecular target: Estrogen receptor (Homo sapiens) (UniProt P03372); assay: qHTS assay for small molecule agonists of estrogen receptor alpha signaling (AID 588514);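 also: 0% = vehicle only and 100% = reference agonist; nearly all actives have a fitted effect of over 70% in size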
Procedure, shortened: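 ER-alpha-UAS-bla GripTite HEK293 cells, 5000/well in 2% charcoal/dextran-stripped FBS medium, treated with compound titrations 18 h at 37 C. CCF4 beta-lactamase read by fluorescence after 2 h RT; normalised to 20 nM 17-beta-estradiol (100%) and DMSO (0%), Hill fit for EC50 and efficacy.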

[3] = molecular target: Vitamin D3 receptor (Homo sapiens) (UniProt P11473); assay: qHTS assay for small molecule agonists of vitamin D receptor signaling (AID 588543);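 also: 0% = DMSO basal and 100% = reference agonist control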
Vitamin D3 receptor (Homo sapiens), sequence (P11473 whole entry, looked up): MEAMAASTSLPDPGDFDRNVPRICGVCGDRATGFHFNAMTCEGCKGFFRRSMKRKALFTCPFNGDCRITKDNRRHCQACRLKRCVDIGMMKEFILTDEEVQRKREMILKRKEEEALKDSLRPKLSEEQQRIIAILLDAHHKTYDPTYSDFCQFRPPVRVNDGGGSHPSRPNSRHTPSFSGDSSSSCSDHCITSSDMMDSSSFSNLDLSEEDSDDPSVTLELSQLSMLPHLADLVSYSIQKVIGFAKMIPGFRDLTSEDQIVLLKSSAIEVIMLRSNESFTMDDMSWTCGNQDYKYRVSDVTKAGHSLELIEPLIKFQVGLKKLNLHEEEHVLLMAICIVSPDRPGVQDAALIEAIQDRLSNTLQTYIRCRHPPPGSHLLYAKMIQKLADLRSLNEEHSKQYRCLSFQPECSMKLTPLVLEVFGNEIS
Procedure, shortened: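 Measured: β-lactamase reporter activity (CCF4, 405 nm excitation, 460/530 nm emission) in HEK293T VDR-UAS-bla cells after 16 h compound exposure at 37 °C. Normalization against 50 nM 1α,25-dihydroxyvitamin D3 and DMSO; Hill-fit EC50.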

[4] = molecular target: Thyroid hormone receptor beta (Homo sapiens) (UniProt P10828); assay: qHTS assay for small molecule agonists of thyroid hormone receptor beta signaling (AID 588545);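 also: 0% = DMSO only and 100% = 10 nM T3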
Thyroid hormone receptor beta (Homo sapiens), sequence (P10828 whole entry, looked up): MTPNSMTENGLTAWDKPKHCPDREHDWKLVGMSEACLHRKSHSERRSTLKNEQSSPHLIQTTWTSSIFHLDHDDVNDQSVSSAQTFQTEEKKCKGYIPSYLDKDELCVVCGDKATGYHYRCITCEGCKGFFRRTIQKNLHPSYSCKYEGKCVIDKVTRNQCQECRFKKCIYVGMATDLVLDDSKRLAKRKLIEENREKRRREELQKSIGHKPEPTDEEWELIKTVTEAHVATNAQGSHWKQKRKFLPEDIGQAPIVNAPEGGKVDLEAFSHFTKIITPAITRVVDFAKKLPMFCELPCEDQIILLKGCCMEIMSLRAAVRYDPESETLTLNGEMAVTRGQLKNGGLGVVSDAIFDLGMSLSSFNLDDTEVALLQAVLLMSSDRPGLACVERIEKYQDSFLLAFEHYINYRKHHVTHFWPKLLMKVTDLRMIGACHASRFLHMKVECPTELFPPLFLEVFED
Procedure, shortened: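 TR-UAS-bla GripTite HEK 293 cells (2500/well, medium with 2% charcoal/dextran FBS) were treated in agonist mode for 18 h at 37 C, titrated. Beta-lactamase was read by CCF4 ratio after 2 h; normalized to 10 nM T3 (100%) and DMSO, Hill-fitted for EC50 and efficacy.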

[5] = qHTS assay for environmental chemicals that activate the Aryl hydrocarbon Receptor (AhR) signaling pathway (AID 651777; active = well fitted curve in the direction sought with a large enough effect; an effect the other way counts as inactive or inconclusive; also: % of control where 0% means no effect; nearly all actives have a fitted effect of over 15% in size); conditions: 1A2-DRE human hepatoma cells, luciferase, 24 h; activation: stronger effect = higher value
Procedure, shortened: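 Following a 24 hr incubation with test chemicals at 37 C and 5% CO2, 1A2-DRE human hepatoma cells received One-Glo reagent; after 30 min at room temperature, luciferase output reflected CYP1A2 induction via AhR.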

[6] = qHTS assay for small molecule agonists of the antioxidant response element (ARE) signaling pathway measured by Nrf2-dependant transcriptional activity (AID 720636; active = well fitted curve in the direction sought with a large enough effect in the repeat runs; an effect the other way counts as inactive or inconclusive;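 also: HepG2 cells with an ARE-driven luciferase reporter; % of control where 0% means no effect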)
Procedure, shortened: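 ONE-Glo luminescence, read 30 min after reagent addition at room temperature, reflected ARE reporter activity in HepG2 cells that had been incubated with compound for 16 hr at 37 C in 1% dialyzed FBS.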

[7] = qHTS assay for small molecule agonists of the antioxidant response element (ARE) signaling pathway measured by Nrf2-dependant transcriptional activity - cell viability counter screen (AID 720653; active = well fitted curve in the direction sought with a large enough effect in the repeat runs; an effect the other way counts as inactive or inconclusive; also: % is scaled to controls: 0 for no effect and ±100 for the full control effect); conditions: ARE-bla HepG2 viability, CellTiter-Glo ATP luminescence, 16 h; max response: stronger effect = lower value
Procedure, shortened: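 ARE-bla HepG2 cells treated with compounds for 16 h at 37C; this counter screen measures viability as intracellular ATP by CellTiter-Glo luminescence after 30 min at room temperature.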

[8] = qHTS assay for cell viability of HEK293 cells (AID 743288; active = well fitted curve in the direction sought with a large enough effect; an effect the other way counts as inactive or inconclusive; also: % is scaled to controls: 0 for no effect and ±100 for the full control effect; nearly all actives have a fitted effect of over 50% in size); conditions: ATP luminescence (CellTiter-Glo), 18 h; max response: stronger effect = lower value
Procedure, shortened: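 Luminescent ATP quantitation served as the viability read-out. Cells (parental HEK293, 2,000/well) received compounds after at least 5 h at 37 C and were exposed for 18 h before a 30 min room-temperature reagent step.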

[9] = qHTS assay for cell viability of the p53RE-bla HCT-116 cell line (AID 743292; active = well fitted curve in the direction sought with a large enough effect; an effect the other way counts as inactive or inconclusive; also: % is scaled to controls: 0 for no effect and ±100 for the full control effect; nearly all actives have a fitted effect of over 55% in size)
Procedure, shortened: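 After plating at 4,000 cells per well and a 5 h rest at 37 C, HCT-116 cells carrying p53RE-bla received test chemicals in DMSO. Sixteen hours later at 37 C, CellTiter-Glo was added and luminescence recorded following 30 min at room temperature.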

[10] = molecular target: Nuclear receptor subfamily 1 group I member 2 (Rattus norvegicus) (UniProt Q9R1A7); assay: qHTS assay for small molecule activators of the rat pregnane X receptor (rPXR) signaling pathway (AID 651751; call rule not given here; also: 0% is about no effect); conditions: rPXR reporter cells, luciferase (One-Glo), 24 h
Nuclear receptor subfamily 1 group I member 2 (Rattus norvegicus), sequence (Q9R1A7 whole entry, looked up): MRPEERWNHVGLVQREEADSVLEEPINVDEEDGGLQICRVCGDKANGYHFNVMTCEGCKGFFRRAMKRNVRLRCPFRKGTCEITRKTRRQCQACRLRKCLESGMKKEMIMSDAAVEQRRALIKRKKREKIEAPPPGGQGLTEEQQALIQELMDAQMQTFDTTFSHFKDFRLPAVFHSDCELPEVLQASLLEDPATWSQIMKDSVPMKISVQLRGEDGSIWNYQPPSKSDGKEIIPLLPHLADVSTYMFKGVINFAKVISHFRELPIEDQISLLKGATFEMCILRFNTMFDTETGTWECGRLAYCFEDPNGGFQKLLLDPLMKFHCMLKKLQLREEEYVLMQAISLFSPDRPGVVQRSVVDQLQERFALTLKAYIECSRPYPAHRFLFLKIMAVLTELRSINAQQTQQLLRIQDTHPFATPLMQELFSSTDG

[11] = molecular target: Glucocorticoid receptor (Homo sapiens) (UniProt P04150); assay: qHTS assay for small molecule agonists of glucocorticoid receptor signaling (AID 588532; active = well fitted curve in the direction sought with a large enough effect in the signal ratio, with a control signal flat; the % refers to the signal ratio;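 also: 100% = dexamethasone at 0.1 µM and 0% = DMSO only wells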); conditions: HeLa MMTV-bla, beta-lactamase ratio, agonist, 18 h; activation: stronger effect = higher value, percent of dexamethasone control, DMSO zero
Glucocorticoid receptor (Homo sapiens), sequence (P04150 whole entry, looked up): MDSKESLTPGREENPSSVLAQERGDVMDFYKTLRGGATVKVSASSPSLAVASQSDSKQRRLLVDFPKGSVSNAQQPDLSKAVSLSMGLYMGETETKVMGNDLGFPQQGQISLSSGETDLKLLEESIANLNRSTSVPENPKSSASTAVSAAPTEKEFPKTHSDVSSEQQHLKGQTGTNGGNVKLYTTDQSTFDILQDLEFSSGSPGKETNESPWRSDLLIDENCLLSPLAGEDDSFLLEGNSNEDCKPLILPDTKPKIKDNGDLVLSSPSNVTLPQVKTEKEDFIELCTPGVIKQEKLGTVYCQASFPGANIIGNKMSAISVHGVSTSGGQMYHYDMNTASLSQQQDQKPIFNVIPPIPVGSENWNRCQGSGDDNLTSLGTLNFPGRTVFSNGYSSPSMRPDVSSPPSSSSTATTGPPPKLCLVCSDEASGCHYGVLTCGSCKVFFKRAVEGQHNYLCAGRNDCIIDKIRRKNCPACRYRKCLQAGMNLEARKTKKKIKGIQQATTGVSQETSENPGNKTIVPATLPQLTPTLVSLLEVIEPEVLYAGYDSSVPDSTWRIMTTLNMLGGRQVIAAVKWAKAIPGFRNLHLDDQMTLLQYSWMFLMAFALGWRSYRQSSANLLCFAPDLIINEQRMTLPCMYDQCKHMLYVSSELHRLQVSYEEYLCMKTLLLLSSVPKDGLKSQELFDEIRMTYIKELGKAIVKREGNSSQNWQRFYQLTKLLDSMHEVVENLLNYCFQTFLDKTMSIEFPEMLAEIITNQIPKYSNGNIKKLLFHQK
Procedure, shortened: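 MMTV-bla HeLa beta-lactamase reporter cells in 1% charcoal/dextran FBS medium, compounds up to 92 uM for 18 h at 37 C, CCF4 readout; normalized to 0.1 uM dexamethasone (100%), EC50 and efficacy from Hill fits.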

[12] = molecular target: Vitamin D3 receptor (Homo sapiens) (UniProt P11473); assay: qHTS assay for small molecule antagonists of vitamin D receptor signaling (AID 588541);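 also: receptor activated by calcitriol during compound treatment; series mostly up to about 77 µM; % is scaled to controls: 0 for no effect and ±100 for the full control effect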
Procedure, shortened: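 VDR-UAS-bla HEK293T cells in 2% charcoal-stripped FBS were stimulated with 1-alpha,25-dihydroxyvitamin D3 (3 nM final) plus compound for 16 h at 37 C. The beta-lactamase CCF4 readout was normalized to 50 nM agonist and DMSO, and Hill fits gave IC50.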

[13] = molecular target: Retinoic acid receptor RXR-alpha (Homo sapiens) (UniProt P19793); assay: qHTS assay for small molecule agonists of retinoid X receptor alpha signaling (AID 588544);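 also: 0% = DMSO basal wells and 100% = reference agonist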
Retinoic acid receptor RXR-alpha (Homo sapiens), sequence (P19793 whole entry, looked up): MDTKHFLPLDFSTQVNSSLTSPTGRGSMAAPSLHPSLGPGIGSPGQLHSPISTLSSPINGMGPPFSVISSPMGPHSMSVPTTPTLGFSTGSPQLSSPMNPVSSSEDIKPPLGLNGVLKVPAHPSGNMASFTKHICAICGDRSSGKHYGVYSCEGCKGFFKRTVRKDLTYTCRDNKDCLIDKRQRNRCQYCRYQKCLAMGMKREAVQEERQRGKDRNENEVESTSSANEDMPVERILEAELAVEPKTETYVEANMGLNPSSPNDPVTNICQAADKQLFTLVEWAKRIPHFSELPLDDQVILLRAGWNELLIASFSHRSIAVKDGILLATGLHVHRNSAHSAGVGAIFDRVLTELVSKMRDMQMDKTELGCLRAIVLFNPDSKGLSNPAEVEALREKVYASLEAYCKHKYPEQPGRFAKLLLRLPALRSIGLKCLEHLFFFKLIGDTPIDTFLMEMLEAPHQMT

[14] = qHTS assay for small molecule antagonists of retinoid X receptor alpha signaling (AID 588546; active = well fitted inhibition curve with a large enough effect in the signal ratio, with a control signal flat, not every such curve was filed as active; the % refers to the signal ratio;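 also: cells stimulated with 9-cis-retinoic acid as agonist; % is scaled to controls: 0 for no effect and ±100 for the full control effect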); conditions: HEK293T RXRa-UAS-bla, beta-lactamase ratio, antagonist mode; measured here: W530 green channel, cytotoxicity proxy
Procedure, shortened: (§1)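 Beta-lactamase reporter inhibition, read as CCF4 fluorescence ratio (ex 405, em 460/530 nm) after 2 h at RT. HEK293T UAS-bla cells, 2500/well, were stimulated with 9-cis-RA at 500 or 100 nM final alongside test compound for 18 h at 37 C.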

[15] = molecular target: Retinoic acid receptor RXR-alpha (Homo sapiens) (UniProt P19793); assay: as above; conditions: HEK293T RXRa-UAS-bla, beta-lactamase ratio, antagonist mode
Procedure, shortened: as §1

[16] = qHTS assay for small molecule activators of the p53 signaling pathway (AID 651743; active = well fitted activation curve with a large enough effect in the signal ratio, not every such curve was filed as active; the % refers to the signal ratio; also: series mostly up to about 92 µM; % of control where 0% means no effect); conditions: HCT-116 p53RE-bla, beta-lactamase FRET ratio, 16 h; activation: stronger effect = higher value
Procedure, shortened: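 p53RE-bla HCT-116 cells carrying a beta-lactamase reporter under p53 response elements were exposed to compounds for 16 hours at 37 C. Reporter activity read as fluorescence after 2 hours at room temperature with LiveBLAzer B/G FRET substrate.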

[17] = qHTS assay for small molecule activators of the nuclear factor-kappa B (NF-kB) signaling pathway (AID 651749; active = well fitted activation curve with a large enough effect in the signal ratio; the % refers to the signal ratio; also: series mostly up to about 77 µM; % of control where 0% means no effect); conditions: NF-kB-bla ME-180 cells, beta-lactamase FRET ratio, 16 h; activation: stronger effect = higher value
Procedure, shortened: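 NF-kB-bla ME-180 cells carrying a beta-lactamase reporter under an NF-kB response element, 2,000 cells/well, exposed to compound for 16 hr at 37C; FRET-based beta-lactamase fluorescence read-out of pathway activation.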

[18] = molecular target: Peroxisome proliferator-activated receptor alpha (Homo sapiens) (UniProt Q07869); assay: qHTS assay for small molecule agonists of the peroxisome proliferator-activated receptor alpha (PPARalpha) signaling pathway (AID 651778; active = well fitted curve in the direction sought with a large enough effect; an effect the other way counts as inactive or inconclusive; also: % of control where 0% means no effect); conditions: PathHunter PPARalpha complementation, chemiluminescence, 6 h; max response: stronger effect = higher value
Peroxisome proliferator-activated receptor alpha (Homo sapiens), sequence (Q07869 whole entry, looked up, the tested form may be a part): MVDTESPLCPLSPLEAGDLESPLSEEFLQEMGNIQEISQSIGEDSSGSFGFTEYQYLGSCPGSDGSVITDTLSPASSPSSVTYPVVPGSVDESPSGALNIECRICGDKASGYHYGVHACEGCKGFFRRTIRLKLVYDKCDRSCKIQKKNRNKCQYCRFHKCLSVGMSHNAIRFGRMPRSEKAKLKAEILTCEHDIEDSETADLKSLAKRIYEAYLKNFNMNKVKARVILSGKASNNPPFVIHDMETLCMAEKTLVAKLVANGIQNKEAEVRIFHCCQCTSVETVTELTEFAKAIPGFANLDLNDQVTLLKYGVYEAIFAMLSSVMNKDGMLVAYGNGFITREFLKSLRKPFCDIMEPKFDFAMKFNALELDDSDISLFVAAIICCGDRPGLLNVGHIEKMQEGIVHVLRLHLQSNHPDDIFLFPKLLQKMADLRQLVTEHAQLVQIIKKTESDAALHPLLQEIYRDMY
Procedure, shortened: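 Enzyme-fragment complementation assay in which ligand-bound PPARalpha translocates and forms an active enzyme that generates chemiluminescence. Cells were plated overnight, exposed to compound for 6 hr at 37 C, and then given detection reagent for 60 min at room temperature.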

[19] = molecular target: Peroxisome proliferator-activated receptor delta (Homo sapiens) (UniProt Q03181); assay: qHTS assay for small molecule agonists of peroxisome proliferator-activated receptor delta signaling (AID 588534);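 also: 0% = DMSO basal wells and 100% = positive control agonist at 10 µM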
Peroxisome proliferator-activated receptor delta (Homo sapiens), sequence (Q03181 whole entry, looked up): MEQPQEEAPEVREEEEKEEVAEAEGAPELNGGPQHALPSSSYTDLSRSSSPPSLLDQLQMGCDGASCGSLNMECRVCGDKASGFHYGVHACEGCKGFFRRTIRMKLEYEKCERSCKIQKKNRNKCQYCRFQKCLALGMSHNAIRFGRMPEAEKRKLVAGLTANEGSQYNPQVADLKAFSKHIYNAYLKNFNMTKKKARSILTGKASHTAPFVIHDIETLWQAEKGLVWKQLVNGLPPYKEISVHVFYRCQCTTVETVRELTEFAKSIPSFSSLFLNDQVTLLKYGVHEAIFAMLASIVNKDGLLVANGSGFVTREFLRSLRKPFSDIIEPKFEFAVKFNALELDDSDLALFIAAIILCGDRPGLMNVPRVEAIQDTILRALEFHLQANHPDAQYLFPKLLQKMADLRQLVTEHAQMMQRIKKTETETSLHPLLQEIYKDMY
Procedure, shortened: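 Cells carrying a PPAR-delta beta-lactamase reporter were treated with compounds for 18 h at 37 °C in agonist mode. CCF4 fluorescence was read after 2 h; EC50 and efficacy from Hill fits.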

[20] = molecular target: Peroxisome proliferator-activated receptor gamma (Homo sapiens) (UniProt P37231); assay: qHTS assay for small molecule agonists of peroxisome proliferator-activated receptor gamma signaling (AID 588536; active = well fitted curve in the direction sought with a large enough effect in the signal ratio, with a control signal flat, not every such curve was filed as active; the % refers to the signal ratio;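 also: 0% = DMSO basal wells and 100% = rosiglitazone at 2 µM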)
Peroxisome proliferator-activated receptor gamma (Homo sapiens), sequence (P37231 whole entry, looked up): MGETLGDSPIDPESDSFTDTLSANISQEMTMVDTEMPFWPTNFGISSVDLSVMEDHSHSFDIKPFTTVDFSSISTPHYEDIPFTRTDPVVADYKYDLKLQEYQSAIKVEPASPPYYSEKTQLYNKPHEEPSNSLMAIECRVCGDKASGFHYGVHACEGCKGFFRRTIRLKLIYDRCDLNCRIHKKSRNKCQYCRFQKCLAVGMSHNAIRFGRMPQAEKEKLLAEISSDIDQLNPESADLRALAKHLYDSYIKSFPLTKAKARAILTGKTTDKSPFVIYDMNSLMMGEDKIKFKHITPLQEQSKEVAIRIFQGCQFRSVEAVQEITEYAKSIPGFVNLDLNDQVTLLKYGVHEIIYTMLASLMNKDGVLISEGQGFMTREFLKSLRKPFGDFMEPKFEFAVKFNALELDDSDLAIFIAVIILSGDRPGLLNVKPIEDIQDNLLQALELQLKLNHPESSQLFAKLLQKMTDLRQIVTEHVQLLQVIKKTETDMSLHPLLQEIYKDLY
Procedure, shortened: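 HEK293 UAS-bla reporter line, 1% charcoal/dextran FBS; titration, 16 h, 37 C; CCF4 loading 2 h RT; fluorescence 460/530 nm. Normalized to rosiglitazone 2 uM = 100%, DMSO = 0%.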

COP(=O)(OC)Oc1ccc([N+](=O)[O-])cc1
inactive: Potency [1] | Potency [2] | outcome [3] | Potency [4] | activation [5] 0.442% | Potency [6] | max response [7] -1.73% | max response [8] -12.8% | Potency [9] | max response [10] -1.53%

C=CCC1=C(C)[C@@H](OC(=O)[C@@H]2[C@@H](C=C(C)C)C2(C)C)CC1=O
inactive: Potency [1] | Potency [2] | activation [11] 1.31% | Potency [12] | outcome [3] | Potency [13] | Potency [4] | max response [15] -11.9% | activation [16] 0.97% | activation [17] -0.0415% | activation [5] 1.77% | max response [18] 2.33% | Potency [6] | max response [7] -11.6% | max response [8] -2.02% | Potency [9]
-5.3%: max response [14]

Cc1c(F)c(F)c(COC(=O)C2C(/C=C(\Cl)C(F)(F)F)C2(C)C)c(F)c1F (stereo not given)
inactive: Potency [1] | Potency [2] | activation [11] 9.43% | outcome [19] | Potency [20] | Potency [12] | outcome [3] | Potency [13] | Potency [4] | max response [15] 12% | activation [16] -3.48% | activation [17] -3.24% | activation [5] 0.802% | max response [18] -0.765% | Potency [6] | max response [8] -6.4% | Potency [9] | max response [10] -1.61%
-8.23%: max response [14]

CCNc1nc(NC(C)(C)C)nc(SC)n1
inactive: Potency [1] | Potency [2] | activation [11] 4.35% | outcome [19] | Potency [20] | Potency [12] | outcome [3] | Potency [13] | Potency [4] | activation [16] 13.8% | activation [17] -1.56% | activation [5] 0.606% | max response [18] 1.46% | Potency [6] | max response [7] -11.3% | max response [8] -12.7% | Potency [9] | max response [10] 2.02%

CN(C)c1nc(=O)n(C2CCCCC2)c(=O)n1C
-2.46%: max response [14]
inactive: Potency [1] | Potency [2] | outcome [19] | Potency [20] | Potency [12] | outcome [3] | Potency [13] | Potency [4] | max response [15] -11.2% | activation [5] 0.25% | max response [18] 0.605% | Potency [6] | max response [7] 8.36% | max response [8] -6.56% | Potency [9] | max response [10] 1.22%

CCC(C)n1c(=O)[nH]c(C)c(Br)c1=O (stereo not given)
-12.2%: max response [14]
inactive: Potency [1] | Potency [2] | Potency [20] | Potency [12] | outcome [3] | Potency [13] | Potency [4] | max response [15] 5.41% | activation [16] -1.24% | activation [17] 0.0195% | activation [5] 4.91% | max response [18] -0.488% | Potency [6] | max response [7] 4.81% | max response [8] -3.11% | Potency [9] | max response [10] -6.26%

CC(C)C(=O)OCC(C)(C)C(OC(=O)C(C)C)C(C)C (stereo not given)
-5.68%: max response [14]
inactive: Potency [1] | Potency [2] | activation [11] -2.67% | outcome [19] | Potency [20] | Potency [12] | outcome [3] | Potency [13] | max response [15] -12.8% | activation [16] -0.206% | activation [17] -2.62% | activation [5] 1.77% | max response [18] -1.27% | max response [7] -12.6% | max response [8] -13% | Potency [9] | max response [10] 2.02%

COC(=O)c1ccccc1S(=O)(=O)NC(=O)N(C)c1nc(C)nc(OC)n1
-8.58%: max response [14]
inactive: Potency [1] | Potency [2] | outcome [19] | Potency [20] | Potency [13] | Potency [4] | max response [15] -3.24% | activation [16] 0.955% | activation [17] -0.341% | activation [5] 0.249% | max response [18] -1.41% | Potency [6] | max response [7] -4.72% | max response [8] -7.64% | Potency [9] | max response [10] 0.907%

C/C(=N\NC(=O)Nc1cc(F)cc(F)c1)c1ncccc1C(=O)O
-5.57% and -1.16%: max response [14]
inactive: Potency [1] | Potency [2] | activation [11] 10.9% and -10.6% | Potency [20] | Potency [12] | outcome [3] | Potency [13] | Potency [4] | max response [15] -18.2% and 0.0153% | activation [16] -1.04% and 1.35% | activation [17] 0.367% and -2.66% | activation [5] 0.312% and 2.08% | Potency [6] | max response [7] -4.25% and -0.19% | max response [8] -5.69% and -3.6% | Potency [9] | max response [10] -0.995% and 1.1%

c1cc[n+]2c(c1)-c1cccc[n+]1CC2
2.2%: max response [14]
active: Potency [1] 25.1 µM [inhibitor]
inactive: Potency [2] | activation [11] 1.75% | outcome [19] | Potency [20] | Potency [12] | outcome [3] | Potency [13] | Potency [4] | max response [15] -20.8% | activation [17] -2.74% | activation [5] -0.462% | max response [18] -2.84% | max response [7] 1.16% | max response [8] -11.6%

CCCCC(CC)COC(=O)Cl (stereo not given)
inactive: Potency [1] | Potency [2] | Potency [20] | Potency [12] | outcome [3] | Potency [13] | Potency [4] | max response [15] -2.38% | activation [17] -0.442% | activation [5] 2.75% | max response [18] -1.56% | Potency [6] | max response [7] -0.503% | max response [8] -1.32% | Potency [9] | max response [10] 4.58%
-5.58%: max response [14]
